# According to ChEMBL document CHEMBL1961873, “Compounds: GSK PKIS; Assays: Nanosyn kinase panel” (2012):
# Assays:
# [1] = target: Serine/threonine-protein kinase pim-2 (Homo sapiens) (UniProt Q9P1W9); conditions: at 1 µM;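 further: each value is a mean of the inhibition measurements against the kinase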
# [2] = target: Serine/threonine-protein kinase pim-3 (Homo sapiens) (UniProt Q86V86); conditions: at 0.1 µM
# [3] = target: Serine/threonine-protein kinase pim-3 (Homo sapiens) (UniProt Q86V86); conditions: at 1 µM
# [4] = target: T1, MAP kinase-activated protein kinase 5 (Homo sapiens) (UniProt Q8IW41); conditions: at 0.1 µM
# T1 sequence (whole entry): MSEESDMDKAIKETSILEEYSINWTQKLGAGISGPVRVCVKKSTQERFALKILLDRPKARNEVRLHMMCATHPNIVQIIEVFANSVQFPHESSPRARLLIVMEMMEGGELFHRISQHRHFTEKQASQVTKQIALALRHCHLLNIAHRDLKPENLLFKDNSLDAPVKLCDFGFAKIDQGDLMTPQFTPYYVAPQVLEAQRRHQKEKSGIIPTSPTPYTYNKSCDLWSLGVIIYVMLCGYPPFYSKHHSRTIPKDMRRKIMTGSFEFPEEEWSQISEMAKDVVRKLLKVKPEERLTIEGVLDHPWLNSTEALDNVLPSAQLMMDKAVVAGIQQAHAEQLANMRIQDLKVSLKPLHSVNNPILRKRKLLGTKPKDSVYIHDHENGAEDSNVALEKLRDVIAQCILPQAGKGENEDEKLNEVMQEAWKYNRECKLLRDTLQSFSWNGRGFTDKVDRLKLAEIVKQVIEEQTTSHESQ
# [5] = target: T1, MAP kinase-activated protein kinase 5 (Homo sapiens); conditions: at 1 µM
# [6] = target: Serine/threonine-protein kinase SIK1 (Homo sapiens) (UniProt P57059); conditions: at 0.1 µM
# [7] = target: Serine/threonine-protein kinase SIK1 (Homo sapiens) (UniProt P57059); conditions: at 1 µM
# [8] = target: Serine/threonine-protein kinase SIK2 (Homo sapiens) (UniProt Q9H0K1); conditions: at 0.1 µM
# [9] = target: Serine/threonine-protein kinase SIK2 (Homo sapiens) (UniProt Q9H0K1); conditions: at 1 µM
# [10] = target: T2, Serine/threonine-protein kinase TBK1 (Homo sapiens) (UniProt Q9UHD2); conditions: at 0.1 µM
# T2 sequence (whole entry): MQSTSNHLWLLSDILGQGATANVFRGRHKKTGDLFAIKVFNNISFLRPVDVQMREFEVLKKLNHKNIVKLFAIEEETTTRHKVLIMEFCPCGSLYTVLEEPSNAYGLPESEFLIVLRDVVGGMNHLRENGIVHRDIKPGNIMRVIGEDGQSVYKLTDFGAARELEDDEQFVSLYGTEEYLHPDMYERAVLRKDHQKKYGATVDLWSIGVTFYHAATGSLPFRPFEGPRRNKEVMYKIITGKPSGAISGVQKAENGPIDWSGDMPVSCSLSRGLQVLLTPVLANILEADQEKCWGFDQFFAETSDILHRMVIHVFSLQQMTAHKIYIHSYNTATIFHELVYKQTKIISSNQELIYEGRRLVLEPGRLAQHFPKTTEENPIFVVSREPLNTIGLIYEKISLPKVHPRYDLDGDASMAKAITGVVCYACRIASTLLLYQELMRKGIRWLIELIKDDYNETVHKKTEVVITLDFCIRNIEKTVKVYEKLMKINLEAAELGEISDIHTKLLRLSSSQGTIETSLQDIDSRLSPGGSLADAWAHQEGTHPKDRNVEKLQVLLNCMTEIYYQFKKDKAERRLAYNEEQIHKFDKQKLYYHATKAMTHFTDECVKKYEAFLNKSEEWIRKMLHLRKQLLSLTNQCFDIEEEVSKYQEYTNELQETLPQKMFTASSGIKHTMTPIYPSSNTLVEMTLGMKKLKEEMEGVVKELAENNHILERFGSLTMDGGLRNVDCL
# [11] = target: T2, Serine/threonine-protein kinase TBK1 (Homo sapiens); conditions: at 1 µM
# [12] = target: T3, Testis-specific serine/threonine-protein kinase 1 (Homo sapiens) (UniProt Q9BXA7); conditions: at 0.1 µM
# T3 sequence (whole entry): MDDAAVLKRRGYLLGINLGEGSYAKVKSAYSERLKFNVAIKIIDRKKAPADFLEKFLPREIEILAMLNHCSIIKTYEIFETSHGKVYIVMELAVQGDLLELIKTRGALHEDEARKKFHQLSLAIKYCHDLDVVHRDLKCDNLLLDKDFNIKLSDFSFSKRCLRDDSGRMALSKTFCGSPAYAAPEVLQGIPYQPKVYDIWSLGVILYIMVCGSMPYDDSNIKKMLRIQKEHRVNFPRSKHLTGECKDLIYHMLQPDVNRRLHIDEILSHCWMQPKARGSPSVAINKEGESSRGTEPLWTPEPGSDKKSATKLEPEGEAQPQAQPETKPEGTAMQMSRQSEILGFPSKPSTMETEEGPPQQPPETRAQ
# [13] = target: T3, Testis-specific serine/threonine-protein kinase 1 (Homo sapiens); conditions: at 1 µM
# [14] = target: T4, Testis-specific serine/threonine-protein kinase 2 (Homo sapiens) (UniProt Q96PF2); conditions: at 0.1 µM
# T4 sequence (whole entry): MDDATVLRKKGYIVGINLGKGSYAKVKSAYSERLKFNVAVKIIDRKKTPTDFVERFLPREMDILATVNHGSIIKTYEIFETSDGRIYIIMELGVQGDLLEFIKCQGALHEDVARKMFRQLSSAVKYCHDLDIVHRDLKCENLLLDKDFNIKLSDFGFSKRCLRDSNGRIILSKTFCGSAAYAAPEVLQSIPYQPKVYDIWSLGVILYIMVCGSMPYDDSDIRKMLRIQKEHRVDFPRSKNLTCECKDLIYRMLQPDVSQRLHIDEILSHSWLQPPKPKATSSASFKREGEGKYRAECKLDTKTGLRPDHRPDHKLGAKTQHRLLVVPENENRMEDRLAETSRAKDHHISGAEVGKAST
# [15] = target: T4, Testis-specific serine/threonine-protein kinase 2 (Homo sapiens); conditions: at 1 µM
# [16] = target: Casein kinase I isoform alpha (Homo sapiens) (UniProt P48729); conditions: at 0.1 µM
# [17] = target: Casein kinase I isoform alpha (Homo sapiens) (UniProt P48729); conditions: at 1 µM
# [18] = target: Casein kinase I isoform gamma-1 (Homo sapiens) (UniProt Q9HCP0); conditions: at 0.1 µM
# [19] = target: Casein kinase I isoform gamma-1 (Homo sapiens) (UniProt Q9HCP0); conditions: at 1 µM
# [20] = target: Casein kinase I isoform gamma-2 (Homo sapiens) (UniProt P78368); conditions: at 0.1 µM;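 further: values are mean inhibition figures reported as part of the GSK PKIS dataset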
# Casein kinase I isoform gamma-2 (Homo sapiens), sequence (P78368 whole entry, looked up, canonical isoform): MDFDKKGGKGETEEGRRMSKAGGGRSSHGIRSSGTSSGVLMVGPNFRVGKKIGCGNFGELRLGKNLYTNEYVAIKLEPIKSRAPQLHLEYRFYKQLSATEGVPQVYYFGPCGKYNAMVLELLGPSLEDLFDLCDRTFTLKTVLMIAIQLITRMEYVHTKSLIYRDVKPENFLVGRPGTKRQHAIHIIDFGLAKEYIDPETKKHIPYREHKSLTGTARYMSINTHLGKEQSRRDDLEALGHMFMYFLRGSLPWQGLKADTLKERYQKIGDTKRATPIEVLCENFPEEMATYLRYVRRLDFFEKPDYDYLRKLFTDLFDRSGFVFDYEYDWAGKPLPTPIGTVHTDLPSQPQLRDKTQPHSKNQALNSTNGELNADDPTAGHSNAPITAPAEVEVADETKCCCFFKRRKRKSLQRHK
# Serine/threonine-protein kinase SIK1 (Homo sapiens), sequence (P57059 whole entry): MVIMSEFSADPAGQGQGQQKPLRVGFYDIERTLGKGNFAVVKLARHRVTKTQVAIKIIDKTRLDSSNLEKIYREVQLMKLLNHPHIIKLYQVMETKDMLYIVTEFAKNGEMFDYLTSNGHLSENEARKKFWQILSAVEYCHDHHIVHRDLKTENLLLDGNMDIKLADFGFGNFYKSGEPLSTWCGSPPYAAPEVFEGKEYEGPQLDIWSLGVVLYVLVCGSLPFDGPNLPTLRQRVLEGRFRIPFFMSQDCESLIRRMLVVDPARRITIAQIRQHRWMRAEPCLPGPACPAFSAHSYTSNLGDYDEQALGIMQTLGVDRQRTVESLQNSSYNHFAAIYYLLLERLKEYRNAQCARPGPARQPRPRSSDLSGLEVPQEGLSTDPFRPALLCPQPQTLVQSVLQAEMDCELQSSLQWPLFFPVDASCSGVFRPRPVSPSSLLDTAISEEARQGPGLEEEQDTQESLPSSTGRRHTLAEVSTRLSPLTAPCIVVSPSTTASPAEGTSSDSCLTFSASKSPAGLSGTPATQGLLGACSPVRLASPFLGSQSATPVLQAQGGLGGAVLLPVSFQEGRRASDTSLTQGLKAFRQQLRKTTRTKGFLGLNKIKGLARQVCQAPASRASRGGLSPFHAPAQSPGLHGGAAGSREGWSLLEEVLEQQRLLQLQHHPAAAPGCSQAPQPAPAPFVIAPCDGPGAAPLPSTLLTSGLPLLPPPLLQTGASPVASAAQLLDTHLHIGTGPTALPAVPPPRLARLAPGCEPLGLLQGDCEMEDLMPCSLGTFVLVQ
# Casein kinase I isoform gamma-1 (Homo sapiens), sequence (Q9HCP0 whole entry, looked up, canonical isoform): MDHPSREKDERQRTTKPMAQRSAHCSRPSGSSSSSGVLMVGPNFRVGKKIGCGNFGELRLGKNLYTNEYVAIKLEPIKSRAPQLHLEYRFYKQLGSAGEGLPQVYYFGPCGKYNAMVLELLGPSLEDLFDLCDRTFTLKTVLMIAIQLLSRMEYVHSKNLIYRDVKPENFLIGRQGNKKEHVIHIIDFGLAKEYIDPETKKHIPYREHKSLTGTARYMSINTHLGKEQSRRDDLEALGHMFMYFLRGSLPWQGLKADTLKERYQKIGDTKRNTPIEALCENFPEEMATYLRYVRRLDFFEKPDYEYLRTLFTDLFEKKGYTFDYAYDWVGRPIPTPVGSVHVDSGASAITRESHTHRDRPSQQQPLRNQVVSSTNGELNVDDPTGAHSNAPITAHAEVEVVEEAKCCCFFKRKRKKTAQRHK
# Serine/threonine-protein kinase SIK2 (Homo sapiens), sequence (Q9H0K1 whole entry, looked up): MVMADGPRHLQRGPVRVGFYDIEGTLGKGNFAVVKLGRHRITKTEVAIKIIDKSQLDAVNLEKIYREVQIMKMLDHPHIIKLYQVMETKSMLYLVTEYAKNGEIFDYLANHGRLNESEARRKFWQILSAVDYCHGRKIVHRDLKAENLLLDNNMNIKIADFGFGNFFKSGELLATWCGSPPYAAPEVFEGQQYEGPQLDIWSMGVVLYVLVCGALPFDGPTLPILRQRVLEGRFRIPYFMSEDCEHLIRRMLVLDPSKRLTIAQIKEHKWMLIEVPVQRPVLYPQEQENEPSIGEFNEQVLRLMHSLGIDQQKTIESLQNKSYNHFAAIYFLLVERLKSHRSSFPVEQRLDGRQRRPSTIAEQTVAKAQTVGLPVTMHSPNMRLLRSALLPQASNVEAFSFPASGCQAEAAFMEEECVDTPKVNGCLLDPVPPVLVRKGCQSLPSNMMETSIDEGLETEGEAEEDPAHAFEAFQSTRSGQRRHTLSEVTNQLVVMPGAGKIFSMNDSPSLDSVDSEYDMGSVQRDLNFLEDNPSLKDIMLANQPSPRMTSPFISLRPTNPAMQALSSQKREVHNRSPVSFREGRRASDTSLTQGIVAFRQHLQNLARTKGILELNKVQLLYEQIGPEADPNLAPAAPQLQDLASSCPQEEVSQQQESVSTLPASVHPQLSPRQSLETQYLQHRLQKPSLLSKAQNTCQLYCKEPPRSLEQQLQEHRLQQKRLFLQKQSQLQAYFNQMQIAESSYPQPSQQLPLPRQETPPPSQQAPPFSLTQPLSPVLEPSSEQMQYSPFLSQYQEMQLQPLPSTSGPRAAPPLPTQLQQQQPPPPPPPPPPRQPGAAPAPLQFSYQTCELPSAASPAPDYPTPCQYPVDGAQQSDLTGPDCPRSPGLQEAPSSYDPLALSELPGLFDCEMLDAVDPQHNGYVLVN
# Serine/threonine-protein kinase pim-2 (Homo sapiens), sequence (Q9P1W9 whole entry, looked up): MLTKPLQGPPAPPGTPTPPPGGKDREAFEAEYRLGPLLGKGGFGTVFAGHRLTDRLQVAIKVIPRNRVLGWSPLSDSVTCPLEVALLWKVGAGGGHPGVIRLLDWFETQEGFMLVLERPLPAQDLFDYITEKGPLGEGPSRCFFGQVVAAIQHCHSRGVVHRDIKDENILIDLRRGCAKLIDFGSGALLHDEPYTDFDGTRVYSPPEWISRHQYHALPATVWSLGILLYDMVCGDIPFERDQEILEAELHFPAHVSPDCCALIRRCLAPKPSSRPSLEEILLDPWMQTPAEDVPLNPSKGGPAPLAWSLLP
# Casein kinase I isoform alpha (Homo sapiens), sequence (P48729 2-337 limits assumed): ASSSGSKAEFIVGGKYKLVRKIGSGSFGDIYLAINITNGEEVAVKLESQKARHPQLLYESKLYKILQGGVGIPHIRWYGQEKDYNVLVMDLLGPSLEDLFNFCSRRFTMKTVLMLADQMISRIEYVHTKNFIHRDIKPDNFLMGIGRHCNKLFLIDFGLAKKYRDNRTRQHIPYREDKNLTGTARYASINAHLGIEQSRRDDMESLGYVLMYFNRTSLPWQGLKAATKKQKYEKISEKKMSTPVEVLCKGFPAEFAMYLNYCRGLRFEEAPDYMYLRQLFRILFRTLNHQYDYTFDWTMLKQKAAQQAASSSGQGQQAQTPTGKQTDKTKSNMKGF
structure (smiles),measurement,setting,value
COc1cccc(-n2cnc3c(N/N=C/c4ccncc4)ncnc32)c1,inhibition,[1],-3.43%
same,inhibition,[2],3.67%
same,inhibition,[3],6.5%
same,inhibition,[4],0.59%
same,inhibition,[5],2.56%
same,inhibition,[6],1.88%
same,inhibition,[7],12%
same,inhibition,[8],9.07%
same,inhibition,[9],34.1%
same,inhibition,[10],0.99%
same,inhibition,[11],2.56%
same,inhibition,[12],0.41%
same,inhibition,[13],5.32%
same,inhibition,[14],0.37%
same,inhibition,[15],4.98%
same,inhibition,[16],0.17%
same,inhibition,[17],0.8%
same,inhibition,[18],-3.8%
same,inhibition,[19],-4.26%
same,inhibition,[20],-3.36%
O=C(Nc1n[nH]c2cc(-c3cc(F)ccc3F)ccc12)C1CC1,inhibition,[1],-0.55%
same,inhibition,[2],-2.08%
same,inhibition,[3],-1.66%
same,inhibition,[4],0.74%
same,inhibition,[5],0.41%
same,inhibition,[6],5.25%
same,inhibition,[7],11.2%
same,inhibition,[8],10.9%
same,inhibition,[9],21.9%
same,inhibition,[10],3.98%
same,inhibition,[11],5.44%
same,inhibition,[12],2.75%
same,inhibition,[13],2.04%
same,inhibition,[14],1.22%
same,inhibition,[15],0.5%
same,inhibition,[16],0.79%
same,inhibition,[17],1.31%
same,inhibition,[18],3.28%
same,inhibition,[19],3.73%
same,inhibition,[20],2.53%
CCc1cccc(CC)c1/C=C/c1cncc(C(=O)NC)c1,inhibition,[1],-0.07%
same,inhibition,[2],-0.9%
same,inhibition,[3],-2.15%
same,inhibition,[4],0.86%
same,inhibition,[5],-0.1%
same,inhibition,[6],0.91%
same,inhibition,[7],6.26%
same,inhibition,[8],1.69%
same,inhibition,[9],-1.33%
same,inhibition,[10],0.14%
same,inhibition,[11],1.52%
same,inhibition,[12],1.47%
same,inhibition,[13],0.1%
same,inhibition,[14],1.86%
same,inhibition,[15],-3.19%
same,inhibition,[16],2.53%
same,inhibition,[17],6.21%
same,inhibition,[18],2.66%
same,inhibition,[19],5.44%
same,inhibition,[20],1.49%
c1ccc(Oc2ccc(Nc3ncc(-c4ccccc4)o3)cc2)cc1,inhibition,[1],0.53%
same,inhibition,[2],0.36%
same,inhibition,[3],1.18%
same,inhibition,[4],0.66%
same,inhibition,[5],0.94%
same,inhibition,[6],2.57%
same,inhibition,[7],3.12%
same,inhibition,[8],1.87%
same,inhibition,[9],1.2%
same,inhibition,[10],3.15%
same,inhibition,[11],2.41%
same,inhibition,[12],1.11%
same,inhibition,[13],1.56%
same,inhibition,[14],0.35%
same,inhibition,[15],0.74%
same,inhibition,[16],5.38%
same,inhibition,[17],7.2%
same,inhibition,[18],0.74%
same,inhibition,[19],2.02%
same,inhibition,[20],0.49%
COc1ccc(-c2ccc3c(NC(=O)C4CC4)n[nH]c3n2)cc1,inhibition,[1],0.38%
same,inhibition,[2],0.42%
same,inhibition,[3],0.61%
same,inhibition,[4],1.05%
same,inhibition,[5],2.54%
same,inhibition,[6],-0.67%
same,inhibition,[7],4.73%
same,inhibition,[8],2.86%
same,inhibition,[9],6.15%
same,inhibition,[10],2.33%
same,inhibition,[11],0.62%
same,inhibition,[12],2.89%
same,inhibition,[13],4.85%
same,inhibition,[14],0.65%
same,inhibition,[15],4.63%
same,inhibition,[16],6.34%
same,inhibition,[17],0.42%
same,inhibition,[18],1.84%
same,inhibition,[19],2.17%
same,inhibition,[20],1.99%
COc1ccc2cc(-c3c(-c4ccncc4)nc(-c4ccc([S+](C)[O-])cc4C)n3C)ccc2c1 (stereo not given),inhibition,[1],0.03%
same,inhibition,[2],0.41%
same,inhibition,[3],0.9%
same,inhibition,[4],-0.74%
same,inhibition,[5],-0.31%
same,inhibition,[6],-2.25%
same,inhibition,[7],3.56%
same,inhibition,[8],-6.12%
same,inhibition,[9],-0.83%
same,inhibition,[10],0.16%
same,inhibition,[11],1.97%
same,inhibition,[12],0.4%
same,inhibition,[13],-0.58%
same,inhibition,[14],0.06%
same,inhibition,[15],-0.06%
same,inhibition,[16],0.77%
same,inhibition,[17],0.53%
same,inhibition,[18],-0.99%
same,inhibition,[19],-0.39%
same,inhibition,[20],-0.73%
Nc1nccc(-c2c(-c3ccc(F)cc3)ncn2C2CCC(O)CC2)n1 (stereo not given),inhibition,[1],0.53%
same,inhibition,[2],0.04%
same,inhibition,[3],0.35%
same,inhibition,[4],-0.92%
same,inhibition,[5],-0.32%
same,inhibition,[6],0.06%
same,inhibition,[7],4.75%
same,inhibition,[8],-0.25%
same,inhibition,[9],28.6%
same,inhibition,[10],5.52%
same,inhibition,[11],1.41%
same,inhibition,[12],-2.82%
same,inhibition,[13],-1.96%
same,inhibition,[14],-1.46%
same,inhibition,[15],-0.41%
same,inhibition,[16],62.4%
same,inhibition,[17],90.1%
same,inhibition,[18],-1.19%
same,inhibition,[19],5.79%
same,inhibition,[20],-1.13%
COc1cc(N2CCN(C(C)C)CC2)ccc1Nc1nc(Nc2ccc(F)cc2C(=O)NC[C@@H](O)CO)c2cc[nH]c2n1,inhibition,[1],-3.2%
same,inhibition,[2],1.39%
same,inhibition,[3],5.28%
same,inhibition,[4],2.43%
same,inhibition,[5],4.77%
same,inhibition,[6],1.88%
same,inhibition,[7],9.27%
same,inhibition,[8],4.52%
same,inhibition,[9],9.21%
same,inhibition,[10],1.74%
same,inhibition,[11],4.23%
same,inhibition,[12],45.9%
same,inhibition,[13],84.9%
same,inhibition,[14],15.7%
same,inhibition,[15],53.7%
same,inhibition,[16],4.46%
same,inhibition,[17],12.9%
same,inhibition,[18],2.26%
same,inhibition,[19],17.9%
same,inhibition,[20],2.13%
CN(C)CCOc1ccc(-c2cc(-c3ccc4c(c3)CCC4=NO)c(-c3ccncc3)o2)cc1,inhibition,[1],0.08%
same,inhibition,[2],1.08%
same,inhibition,[3],0.13%
same,inhibition,[4],-0.29%
same,inhibition,[5],-0.04%
same,inhibition,[6],0.11%
same,inhibition,[7],6.09%
same,inhibition,[8],-4.64%
same,inhibition,[9],-1.24%
same,inhibition,[10],-2.4%
same,inhibition,[11],-0.95%
same,inhibition,[12],-0.74%
same,inhibition,[13],0.17%
same,inhibition,[14],0.18%
same,inhibition,[15],1.16%
same,inhibition,[16],-1.99%
same,inhibition,[17],-1.5%
same,inhibition,[18],-1.03%
same,inhibition,[19],-0.13%
same,inhibition,[20],-0.84%
Fc1ccc(-c2nc3n(c2-c2ccncc2)CCS3)cc1,inhibition,[1],-3.08%
same,inhibition,[2],-1.3%
same,inhibition,[3],-1.87%
same,inhibition,[4],1.2%
same,inhibition,[5],0.34%
same,inhibition,[6],5%
same,inhibition,[7],13.5%
same,inhibition,[8],1.21%
same,inhibition,[9],7.35%
same,inhibition,[10],2.27%
same,inhibition,[11],2.87%
same,inhibition,[12],3.08%
same,inhibition,[13],2.73%
same,inhibition,[14],1.01%
same,inhibition,[15],0.48%
same,inhibition,[16],10.8%
same,inhibition,[17],42.4%
same,inhibition,[18],0.76%
same,inhibition,[19],5.36%
same,inhibition,[20],-1.13%
Fc1ccc(-c2ncn(CCCN3CCOCC3)c2-c2ccncc2)cc1,inhibition,[1],0.84%
same,inhibition,[2],-1.36%
same,inhibition,[3],-2.93%
same,inhibition,[4],-0.65%
same,inhibition,[5],-1.42%
same,inhibition,[6],-2.01%
same,inhibition,[7],3.56%
same,inhibition,[8],-2.31%
same,inhibition,[9],2.48%
same,inhibition,[10],1.21%
same,inhibition,[11],0.48%
same,inhibition,[12],-0.41%
same,inhibition,[13],-0.42%
same,inhibition,[14],-1.62%
same,inhibition,[15],-0.63%
same,inhibition,[16],2.04%
same,inhibition,[17],5.39%
same,inhibition,[18],0.8%
same,inhibition,[19],1.79%
same,inhibition,[20],1.74%
